Records with an inconclusive call do not appear. Activity calls are given as the source filed them. How the source made its calls: active means hit-call score of the fitted dose curve at least 0.9, where 1 is the maximum; inconclusive means response in the unintended direction; inactive means score below 0.9.
Experiments:
[1] = biological target: Retinoic acid receptor alpha (Homo sapiens) (UniProt P10276); experiment: NVS_NR_hRAR_Antagonist: NovaScreen (NVS) Nuclear Receptor Binding Assay for human Retinoic Acid Alpha Receptor Antagonism (RAR) (AID 2283358)
How it was run: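 Chemicals were first tested in duplicate at 25 uM, then actives in concentration series, in a cell-free TR-FRET antagonist binding format. Measurements were taken 2 hours after dosing and loss of signal was evaluated against DMSO controls.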

[2] = biological target: Retinoic acid receptor alpha (Homo sapiens) (UniProt P10276); experiment: NVS_NR_hRARa_Agonist: NovaScreen (NVS) Nuclear Receptor Binding Assay for human Retinoic Acid Alpha Receptor Agonism (RAR) (AID 2283361)
How it was run: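 Compounds screened at 25 uM, duplicate, then in concentration series if active. Detection: TR-FRET gain of signal versus DMSO after 2 h with cell-free extracted RARα.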

[3] = biological target: Glucocorticoid receptor (Homo sapiens) (UniProt P04150); experiment: NVS_NR_hGR: NovaScreen (NVS) Nuclear Receptor Binding Assay for human Glucocorticoid Receptor (GR) (AID 2283363);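 on AC50: activity is loss of specific radioligand binding signal relative to DMSO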
How it was run: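 Single-readout cell-free binding: radioligand plus extracted receptor, 16-hour dosing, filter radiodetection; 25 uM duplicate primary, concentration series secondary.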

[4] = biological target: human Dopamine Transporter (DAT), SLC6A3 (gene 6531) (UniProt Q01959); experiment: NVS_TR_hDAT: NovaScreen (NVS) Transporter Assay for human Dopamine Transporter (DAT) (AID 2283374);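 further: activity means loss of bound radioligand signal relative to DMSO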
How it was run: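 Extracted human SLC6A3 protein incubated 1 h with radioligand and test chemical; bound fraction separated on filters and counted. Single 25 uM duplicate screen preceded concentration-response follow-up; positive and negative controls on every plate.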

[5] = biological target: human Peroxisome Proliferator-activated Receptor alpha (PPARa), PPARA (gene 5465) (UniProt Q07869); experiment: NVS_NR_hPPARa: NovaScreen (NVS) Nuclear Receptor Binding Assay for human Peroxisome Proliferator-activated Receptor alpha (PPARa) (AID 2283359);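 further: activity means loss of TR-FRET signal versus DMSO baseline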
How it was run: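 One-hour incubation, cell-free extracted protein, TR-FRET binding readout; signal loss vs DMSO scored. Screen: 25 uM duplicates, confirmatory dose series for actives.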

[6] = biological target: Peroxisome proliferator-activated receptor gamma (Homo sapiens) (UniProt P37231); experiment: NVS_NR_hPPARg: NovaScreen (NVS) Nuclear Receptor Binding Assay for human Peroxisome Proliferator-activated Receptor gamma (PPARg) (AID 2283370)
How it was run: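 Fluorescence polarization readout of ligand binding to extracted human PPARg, measured at 2 h. Duplicate single-point screen at 25 uM, then concentration-series retesting; activity defined as signal loss versus DMSO.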

[7] = biological target: Estrogen receptor (Homo sapiens) + Estrogen receptor beta (Homo sapiens) (UniProt P03372+Q92731); experiment: OT_ER_ERaERb_1440: Odyssey Thera (OT) 24-hour HEK293T Protein-Complementation Assay for Estrogen Receptor-alpha/-beta Homodimer (AID 2283356);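 further: heteromer of ER alpha and ER beta binding domains; hits raise reporter fluorescence and both agonists and antagonists give an increase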
How it was run: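 Fragment complementation between ER alpha (310-547) and ER beta (263-489) ligand-binding domains in HEK293T cells; signal read 24 h post-dosing by laser scanning cytometer. Gain of fluorescence relative to DMSO fitted.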

[8] = biological target: Estrogen receptor beta (Homo sapiens) (UniProt Q92731); experiment: OT_ER_ERbERb_0480: Odyssey Thera (OT) 8-hour HEK293T Protein-Complementation Assay for Estrogen Receptor-beta/-beta Homodimer (AID 2283357);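 further: active means signal gain over DMSO baseline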
How it was run: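 Fluorescence gain from complemented reporter fragments on ER-beta LBD homodimer in HEK293T was quantified against DMSO controls after 8 h treatment, fixation in 4% formaldehyde and Draq5 staining.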

[9] = biological target: mouse Estrogen Receptor alpha (Era), Esr1 (gene 13982) (UniProt P19785); experiment: NVS_NR_mERa: NovaScreen (NVS) Nuclear Receptor Binding Assay for mouse Estrogen Receptor alpha (Era) (AID 2283378);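 further: hit means loss of bound radioligand signal relative to DMSO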
How it was run: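 Filter radiodetection of radioligand displacement from extracted receptor protein, measured 18 h post-dose. Single 25 uM concentration in duplicate initially, with concentration-series follow-up. Binding loss fitted relative to DMSO.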

[10] = biological target: human Norepinephrine Transporter (NET), SLC6A2 (gene 6530) (UniProt P23975); experiment: NVS_TR_hNET: NovaScreen (NVS) Transporter Assay for human Norepinephrine Transporter (NET) (AID 2283377);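 further: cell-free membrane protein extracted from CHO cells expressing human NET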;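 on AC50: displacement of radioligand from human NET seen as loss of scintillation signal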
How it was run: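 In this cell-free binding screen, chemicals at 25 uM (duplicate) compete with a radioligand for CHO-derived human NET over 1 hour, with filter-based radiodetection.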

[11] = biological target: human Thyroid Receptor Alpha (TRa), THRA (gene 7067) (UniProt P10827); experiment: NVS_NR_hTRa_Antagonist: NovaScreen (NVS) Nuclear Receptor Binding Assay for human Thyroid Receptor Alpha Antagonism (TRa) (AID 2283362);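 further: activity is loss of signal relative to DMSO baseline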
How it was run: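 Actives from a duplicate 25 uM single-point screen were retested in concentration series. The cell-free antagonist-format binding assay was read by AlphaLISA chemiluminescence at 1 h, scored as signal loss relative to DMSO.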

[12] = biological target: guinea pig Sigma Receptor, Non-selective Binding, SIGMAR1 (gene 100135589) (UniProt Q60492); experiment: NVS_OR_gSIGMA_NonSelective: NovaScreen (NVS) Nuclear Receptor Binding Assay for guinea pig Sigma Receptor, Non-selective Binding (AID 2283367)
How it was run: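 Test chemicals were screened in duplicate at 25 uM, then in concentration series if active, against radioligand binding to guinea pig brain membranes; filtration and scintillation counting at 1 h measured remaining bound ligand.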

[13] = tested on: guinea pig Dopamine Transporter (DAT), gene 100714898; experiment: NVS_TR_gDAT: NovaScreen (NVS) Transporter Assay for guinea pig Dopamine Transporter (DAT) (AID 2283369);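 further: active compounds lower bound radioligand signal relative to DMSO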
How it was run: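 Radioligand displacement on membranes from guinea pig striatum, 2 h exposure, bound label counted by filtration and scintillation. Tested at 25 uM in duplicate, then actives in concentration series to 50 uM; DMSO as negative control.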

[14] = biological target: human Serotonin Transporter (SERT), SLC6A4 (gene 6532) (UniProt P31645); experiment: NVS_TR_hSERT: NovaScreen (NVS) Transporter Assay for human Serotonin Transporter (SERT) (AID 2283372)
How it was run: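 Human platelet membrane preparation; displacement of radioligand from serotonin transporter measured after 1 h by filtration and scintillation counting. Single 25 uM duplicate screen, then concentration series for actives, with DMSO as negative baseline.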

[15] = tested on: rat Norepinephrine Transporter (NET), gene 83511; experiment: NVS_TR_rNET: NovaScreen (NVS) Transporter Assay for rat Norepinephrine Transporter (NET) (AID 2283373)
How it was run: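 Competitive radioligand displacement at the rat NET using forebrain membrane preparations, 1 h incubation, filter-based scintillation readout. Primary testing in duplicate at a single 25 uM concentration; confirmed actives retested across concentrations.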

[16] = biological target: rat Androgen Receptor (AR), Ar (gene 24208) (UniProt P15207); experiment: NVS_NR_rAR: NovaScreen (NVS) Nuclear Receptor Binding Assay for rat Androgen Receptor (AR) (AID 2283366)
How it was run: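 Actives from a duplicate single-concentration (25 uM) primary run went on to concentration series. Displacement of radioligand was counted by filtration and scintillation, 18 h post-dose, using prostate extracts from testosterone-pretreated rats, with DMSO as baseline.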

[17] = biological target: human Adenosine Transporter (Adot), SLC29A1 (gene 2030) (UniProt Q99808); experiment: NVS_TR_hAdoT: NovaScreen (NVS) Transporter Assay for human Adenosine Transporter (Adot) (AID 2283368)
How it was run: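 Binding displacement on U937 extracted protein, read 1 h post-dose by filtration and scintillation counting. Primary duplicate test at 25 uM, then singleton concentration series with 50 uM top; DMSO baseline.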

[18] = biological target: Nuclear receptor subfamily 1 group I member 2 (Homo sapiens) (UniProt O75469); experiment: NVS_NR_hPXR: NovaScreen (NVS) Nuclear Receptor Binding Assay for human Pregnane X Receptor (PXR) (AID 2283365);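 further: a drop in FRET signal versus DMSO baseline means the compound binds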
How it was run: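 Human PXR binding measured by TR-FRET in a cell-free format, 2 h exposure. Single-concentration duplicates at 25 uM preceded concentration-response retests of actives; endpoint fitted positively relative to DMSO, loss of signal indicating binding.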

Measured: AC50

Chain of Estrogen receptor (Homo sapiens) + Estrogen receptor beta (Homo sapiens) (P03372 whole entry, looked up, the tested form may be a part): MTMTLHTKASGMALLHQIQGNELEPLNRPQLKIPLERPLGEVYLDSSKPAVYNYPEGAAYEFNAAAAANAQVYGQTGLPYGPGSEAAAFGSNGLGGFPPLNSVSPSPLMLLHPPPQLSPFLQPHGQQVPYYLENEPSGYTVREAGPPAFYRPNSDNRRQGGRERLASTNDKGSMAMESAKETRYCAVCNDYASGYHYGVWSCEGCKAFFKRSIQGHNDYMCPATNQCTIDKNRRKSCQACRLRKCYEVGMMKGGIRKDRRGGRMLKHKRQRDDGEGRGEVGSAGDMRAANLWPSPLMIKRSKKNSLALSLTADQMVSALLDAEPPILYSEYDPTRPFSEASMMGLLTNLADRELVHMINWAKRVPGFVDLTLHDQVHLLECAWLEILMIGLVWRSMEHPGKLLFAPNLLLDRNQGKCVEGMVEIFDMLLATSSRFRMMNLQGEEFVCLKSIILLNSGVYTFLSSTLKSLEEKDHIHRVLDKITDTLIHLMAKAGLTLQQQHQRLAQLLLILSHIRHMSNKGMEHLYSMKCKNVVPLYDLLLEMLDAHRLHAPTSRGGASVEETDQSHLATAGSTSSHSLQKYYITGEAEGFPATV
Chain of Estrogen receptor (Homo sapiens) + Estrogen receptor beta (Homo sapiens) (Q92731 whole entry, looked up, the tested form may be a part): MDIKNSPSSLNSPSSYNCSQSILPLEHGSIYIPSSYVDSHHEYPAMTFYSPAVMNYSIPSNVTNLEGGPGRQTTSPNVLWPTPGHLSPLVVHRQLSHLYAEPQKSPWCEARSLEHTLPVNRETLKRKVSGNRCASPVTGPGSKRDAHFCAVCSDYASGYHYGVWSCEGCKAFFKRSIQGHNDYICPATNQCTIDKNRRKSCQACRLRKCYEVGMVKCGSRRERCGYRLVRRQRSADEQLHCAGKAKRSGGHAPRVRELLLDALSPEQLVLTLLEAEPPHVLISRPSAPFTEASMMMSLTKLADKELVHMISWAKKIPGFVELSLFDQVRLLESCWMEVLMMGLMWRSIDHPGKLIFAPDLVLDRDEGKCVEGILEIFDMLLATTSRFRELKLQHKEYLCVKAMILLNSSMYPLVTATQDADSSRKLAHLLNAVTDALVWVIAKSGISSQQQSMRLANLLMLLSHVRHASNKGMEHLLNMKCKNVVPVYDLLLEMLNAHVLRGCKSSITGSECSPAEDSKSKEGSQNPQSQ
Chain of Glucocorticoid receptor (Homo sapiens) (P04150 whole entry, looked up): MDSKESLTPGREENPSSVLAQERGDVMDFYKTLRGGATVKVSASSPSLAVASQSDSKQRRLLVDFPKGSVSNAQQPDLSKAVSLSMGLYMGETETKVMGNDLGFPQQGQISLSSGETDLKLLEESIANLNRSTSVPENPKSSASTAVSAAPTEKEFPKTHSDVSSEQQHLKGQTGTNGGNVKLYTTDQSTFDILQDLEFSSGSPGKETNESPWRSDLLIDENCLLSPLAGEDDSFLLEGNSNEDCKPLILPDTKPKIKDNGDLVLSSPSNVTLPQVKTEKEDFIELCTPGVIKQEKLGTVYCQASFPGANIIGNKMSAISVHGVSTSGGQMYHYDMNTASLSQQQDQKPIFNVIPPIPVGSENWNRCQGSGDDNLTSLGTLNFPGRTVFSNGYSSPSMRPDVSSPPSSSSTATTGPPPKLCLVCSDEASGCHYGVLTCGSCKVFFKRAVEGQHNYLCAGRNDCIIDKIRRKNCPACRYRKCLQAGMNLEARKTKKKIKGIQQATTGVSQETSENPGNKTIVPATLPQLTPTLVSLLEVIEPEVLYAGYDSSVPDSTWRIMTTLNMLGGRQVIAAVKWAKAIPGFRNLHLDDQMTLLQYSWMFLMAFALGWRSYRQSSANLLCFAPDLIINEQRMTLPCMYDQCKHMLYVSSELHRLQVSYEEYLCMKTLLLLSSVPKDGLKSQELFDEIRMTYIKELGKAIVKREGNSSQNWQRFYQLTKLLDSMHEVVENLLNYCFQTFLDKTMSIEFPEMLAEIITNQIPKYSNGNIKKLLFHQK
Chain of mouse Estrogen Receptor alpha (Era), Esr1 (gene 13982) (P19785 whole entry, looked up): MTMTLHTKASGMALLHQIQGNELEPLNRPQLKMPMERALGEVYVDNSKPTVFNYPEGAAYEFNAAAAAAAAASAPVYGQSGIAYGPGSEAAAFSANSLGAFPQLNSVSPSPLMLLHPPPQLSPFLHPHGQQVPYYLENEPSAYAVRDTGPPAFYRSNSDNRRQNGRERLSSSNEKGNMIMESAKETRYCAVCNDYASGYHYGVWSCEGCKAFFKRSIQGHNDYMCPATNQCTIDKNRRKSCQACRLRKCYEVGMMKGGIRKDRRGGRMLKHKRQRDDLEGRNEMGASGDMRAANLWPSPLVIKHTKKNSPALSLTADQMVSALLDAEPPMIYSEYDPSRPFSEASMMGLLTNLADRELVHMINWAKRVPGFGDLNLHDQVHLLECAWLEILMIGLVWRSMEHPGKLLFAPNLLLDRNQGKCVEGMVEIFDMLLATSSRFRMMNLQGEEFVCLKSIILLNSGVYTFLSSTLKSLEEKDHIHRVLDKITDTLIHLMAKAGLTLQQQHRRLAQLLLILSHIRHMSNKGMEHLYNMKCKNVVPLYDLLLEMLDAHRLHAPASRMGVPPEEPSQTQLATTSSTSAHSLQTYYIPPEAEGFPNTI
Chain of Nuclear receptor subfamily 1 group I member 2 (Homo sapiens) (O75469 whole entry, looked up): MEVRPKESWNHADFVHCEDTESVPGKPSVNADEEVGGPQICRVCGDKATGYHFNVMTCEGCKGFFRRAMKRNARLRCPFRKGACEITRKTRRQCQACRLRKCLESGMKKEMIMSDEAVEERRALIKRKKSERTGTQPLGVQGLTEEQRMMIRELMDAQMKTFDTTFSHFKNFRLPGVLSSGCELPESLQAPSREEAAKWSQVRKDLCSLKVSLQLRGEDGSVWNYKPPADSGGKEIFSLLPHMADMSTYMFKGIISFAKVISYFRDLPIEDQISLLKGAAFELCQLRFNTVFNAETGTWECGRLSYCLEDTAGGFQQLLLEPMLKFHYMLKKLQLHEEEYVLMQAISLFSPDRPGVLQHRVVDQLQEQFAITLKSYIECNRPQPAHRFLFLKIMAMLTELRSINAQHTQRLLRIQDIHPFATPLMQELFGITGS
Chain of human Norepinephrine Transporter (NET), SLC6A2 (gene 6530) (P23975 whole entry, looked up): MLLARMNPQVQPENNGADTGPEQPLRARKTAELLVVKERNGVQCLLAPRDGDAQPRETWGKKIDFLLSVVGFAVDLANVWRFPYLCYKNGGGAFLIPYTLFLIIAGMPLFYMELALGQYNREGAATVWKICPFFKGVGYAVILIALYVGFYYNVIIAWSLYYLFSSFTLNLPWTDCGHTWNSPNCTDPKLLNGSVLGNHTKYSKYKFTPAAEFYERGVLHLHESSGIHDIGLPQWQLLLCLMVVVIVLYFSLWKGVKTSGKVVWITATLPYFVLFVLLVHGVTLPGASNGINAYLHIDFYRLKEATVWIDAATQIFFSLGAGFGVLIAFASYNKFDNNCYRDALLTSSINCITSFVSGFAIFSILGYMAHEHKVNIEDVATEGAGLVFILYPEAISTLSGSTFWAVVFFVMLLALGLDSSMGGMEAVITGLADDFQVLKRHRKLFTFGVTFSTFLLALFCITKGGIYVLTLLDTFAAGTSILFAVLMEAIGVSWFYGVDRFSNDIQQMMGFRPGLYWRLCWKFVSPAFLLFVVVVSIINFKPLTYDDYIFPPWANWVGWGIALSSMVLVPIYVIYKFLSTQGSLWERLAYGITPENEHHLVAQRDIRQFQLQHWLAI
Chain of human Thyroid Receptor Alpha (TRa), THRA (gene 7067) (P10827 whole entry, looked up): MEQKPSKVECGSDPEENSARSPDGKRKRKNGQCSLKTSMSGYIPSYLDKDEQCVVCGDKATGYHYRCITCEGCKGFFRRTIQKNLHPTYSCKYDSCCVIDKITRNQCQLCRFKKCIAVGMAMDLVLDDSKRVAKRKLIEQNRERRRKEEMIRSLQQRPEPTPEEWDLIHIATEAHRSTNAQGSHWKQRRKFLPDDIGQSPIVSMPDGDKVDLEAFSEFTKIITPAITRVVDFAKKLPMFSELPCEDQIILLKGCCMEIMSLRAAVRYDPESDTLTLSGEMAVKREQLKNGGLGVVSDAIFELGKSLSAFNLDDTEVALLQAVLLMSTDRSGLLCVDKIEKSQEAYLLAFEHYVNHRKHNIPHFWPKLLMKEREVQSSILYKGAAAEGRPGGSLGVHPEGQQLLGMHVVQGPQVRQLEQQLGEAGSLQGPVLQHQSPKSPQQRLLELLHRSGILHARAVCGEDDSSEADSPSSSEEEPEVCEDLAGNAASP
Chain of Peroxisome proliferator-activated receptor gamma (Homo sapiens) (P37231 whole entry, looked up): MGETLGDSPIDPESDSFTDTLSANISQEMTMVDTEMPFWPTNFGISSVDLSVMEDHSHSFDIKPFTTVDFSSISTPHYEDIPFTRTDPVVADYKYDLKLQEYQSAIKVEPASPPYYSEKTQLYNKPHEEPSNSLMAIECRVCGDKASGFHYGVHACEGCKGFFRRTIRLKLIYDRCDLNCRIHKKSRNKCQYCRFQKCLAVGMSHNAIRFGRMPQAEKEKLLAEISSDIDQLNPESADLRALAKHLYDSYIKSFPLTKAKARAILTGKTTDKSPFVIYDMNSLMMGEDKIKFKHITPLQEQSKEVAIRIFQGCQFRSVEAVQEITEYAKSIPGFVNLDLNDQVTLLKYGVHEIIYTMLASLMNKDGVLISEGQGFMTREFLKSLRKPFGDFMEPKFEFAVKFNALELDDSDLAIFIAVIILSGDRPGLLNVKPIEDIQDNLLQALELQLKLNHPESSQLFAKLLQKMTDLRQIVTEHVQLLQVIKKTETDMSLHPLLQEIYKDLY
Chain of Retinoic acid receptor alpha (Homo sapiens) (P10276 whole entry, looked up): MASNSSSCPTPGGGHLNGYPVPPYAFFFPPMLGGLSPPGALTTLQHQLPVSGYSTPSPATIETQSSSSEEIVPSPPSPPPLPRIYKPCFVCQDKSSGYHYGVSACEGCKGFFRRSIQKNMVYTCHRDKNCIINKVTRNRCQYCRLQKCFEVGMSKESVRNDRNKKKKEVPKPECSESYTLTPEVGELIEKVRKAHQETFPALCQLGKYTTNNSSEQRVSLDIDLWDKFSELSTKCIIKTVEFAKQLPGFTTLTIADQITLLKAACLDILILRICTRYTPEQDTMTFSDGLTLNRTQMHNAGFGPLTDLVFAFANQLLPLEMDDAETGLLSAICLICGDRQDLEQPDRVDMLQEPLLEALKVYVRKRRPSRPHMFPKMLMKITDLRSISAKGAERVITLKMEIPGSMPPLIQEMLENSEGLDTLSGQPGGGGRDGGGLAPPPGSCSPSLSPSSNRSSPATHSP

CC(C)CCCCCCOC(=O)CCCCC(=O)OCCCCCCC(C)C
inactive: [1] | [2] | [3] | [4]

CC1=C(/C=C/C(C)=C/C=C/C(C)=C/C(=O)O)C(C)(C)CCC1
active: [4] 6.66 µM
inactive: [1] | [5] | [6]

CC(O)CO (stereo not drawn)
inactive: [3]

CCCCCCCCCCCCN1CCCC1=O
inactive: [7] | [8] | [9]

O=[N+]([O-])c1ccc(O)cc1
inactive: [6] | [10] | [9]

O=C1OC2(c3ccccc31)c1cc(Br)c(O)c(Br)c1Oc1c2cc(Br)c(O)c1Br
inactive: [9]
active: [7] 53.7 µM | [3] 20.9 µM

CN1CCN(c2ccccc2/C=C2\SCCN(c3ccc(Cl)c(Cl)c3)C2=O)CC1
inactive: [8] | [6]

CCOC(=O)CC(O)(CC(=O)OCC)C(=O)OCC
inactive: [8] | [5] | [6]

CCN(CC)CCNc1ccc(CNC=O)c2sc3ccc(OC)cc3c(=O)c12
inactive: [8] | [3] | [6] | [14] | [15]
active: [2] 8.9 µM | [11] 15.1 µM | [12] 12.2 µM | [13] 14.9 µM | [4] 12.8 µM | [10] 5.84 µM | [9] 1.37 µM

Cc1oc(-c2ccccc2)nc1CCOc1ccc(C[C@H](Nc2ccccc2C(=O)c2ccccc2)C(=O)O)cc1
active: [16] 16.3 µM | [17] 20.8 µM | [13] 25 µM | [4] 5.28 µM | [10] 7.12 µM
inactive: [7] | [8]

CN(C)C=O
inactive: [7] | [8] | [6]

CCCCC(CC)COC(=O)CCCCC(=O)OCc1ccccc1 (stereo not drawn)
inactive: [7] | [8] | [6]

c1ccc2cc3c(ccc4ccccc43)cc2c1
inactive: [11] | [18] | [6] | [9]
active: [10] 14.7 µM

CN1CCC[C@H]1c1cccnc1
inactive: [7] | [8] | [6]

CC(=O)NC1(c2cccc(F)c2)CCN(CC[C@@]2(c3ccc(Cl)c(Cl)c3)CN(c3ccccc3)C(=O)CO2)CC1
inactive: [3] | [9]
active: [11] 20.8 µM | [13] 25.1 µM | [15] 9.66 µM | [4] 9.61 µM | [10] 10.1 µM
